Screening data (PubChem)
Hits are enriched below; roughly 21% of the tested compounds scored in any of these assays.
CHX counter – affects cycloheximide protein synthesis inhibition readout, counter-screen; cell reporter, cycloheximide protein synthesis inhibition counterscreen; AID 2314; 300,000 compounds, 12% hits; max response, %; in the data active = max response mostly above about 13%, no sharp cut-off; inactive = mostly below about 14%; also: read at 38.3 µM for the half of the compounds with a filed dose; 0% is about no effect
Pf growth 96h – P. falciparum growth inhibition at 96 hours; P. falciparum luciferase reporter growth, 96 h; Potency, µM (titrated, usually from 28.7 µM), inactives show top-dose activity change, negative = inhibition, hits mostly inhibitors; 320,000 compounds, 6.9% hits; AID 504834; also: potency is read from the fitted curve at half-maximal effect; % is scaled to controls: 0 for no effect and ±100 for the full control effect
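Plates of compound plus infected erythrocytes (2% hematocrit, 0.05% parasitemia final) incubate 96 hours, 37 C, 5% CO2. Detection reagent added; reduced luminescence from the parasites' luciferase reporter flags inhibition.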
Shiga inhibitor – inhibitors of Shiga toxin in Vero cells. Vero cells, Shiga toxin protein synthesis inhibition reporter. inhibition, % at 38.7 µM. 290,000 compounds, 9.2% hits; in the data active = inhibition mostly above about 28%, no sharp cut-off; inactive = mostly below about 43%; also: 0% is about no effect
SARS PLpro yeast – blocks SARS-CoV papain-like protease in a yeast assay | Potency, µM (highest dose often 32.9 µM), for the others: top-dose activity, positive = growth rescue, usual class: activators | S. cerevisiae expressing SARS-CoV PLpro, growth rescue | 330,000 compounds, 0.19% hits; calls by dose curve; also: potency is read from the fitted curve at half-maximal effect; 0% is about no effect; nearly all actives have a fitted effect of over 55% in size
NS1 inh – blocks influenza NS1 protein function; Potency, µM (series often up to 46.1 µM), for the others: at the highest dose activity, positive = more growth; 270,000 compounds, 0.4% hits; AID 2326; calls by dose curve; also: potency is read from the fitted curve at half-maximal effect; actives are rising curves; nearly all actives have a fitted effect of over 50% in size
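Recovery from NS1-induced slow growth read by OD600 in budding yeast switched to galactose assay medium (pH 6.0, -URA) at 1:100 dilution. Compound 23 nl per well; the matching strain lacking NS1 serves as control.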
Pf growth 48h – inhibits P. falciparum growth in the first generation, 48 h. P. falciparum luciferase growth in erythrocytes, 48 h. Potency, µM (doses to about 28.7 µM), inactives show at the highest dose activity change, negative = inhibition, most hits filed as inhibitors. 310,000 compounds, 5.9% hits. AID 504832; also: potency is read from the fitted curve at half-maximal effect; % is scaled to controls: 0 for no effect and ±100 for the full control effect
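Luminescence readout; reporter = integrated firefly luciferase in P. falciparum. RBC culture at 2% hematocrit, 0.1% parasitemia final, 37 C/5% CO2; decreased signal taken as growth inhibition.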
* marks the source's active call; other numbers are inactive results; i = inactive; ? = inconclusive; / = no result given; [ ] = dose if it differs, or a comment. Unless noted, calls follow the shape of the dose curve; as a rule, active = well fitted inhibition curve with a large enough effect; inconclusive = small, poorly fitted or top-dose-only effect, or another doubt; inactive = no such curve, though single readings can be large or run the other way.

SMILES | CHX counter | Pf growth 96h | Shiga inhibitor | SARS PLpro yeast | NS1 inh | Pf growth 48h
COc1ccc(CCNC(=O)CSc2ccc3nnc(CCNC(=O)c4ccccc4)n3n2)cc1OC | -3 | -16% | -2 | 2% | 12% | 24%
COc1ccc(S(=O)(=O)N2c3ccc(Cl)cc3[C@](O)(c3ccccc3Cl)[C@@H]2C(=O)N2CCC[C@H]2C(N)=O)cc1OC | / | 9.5µM* | / | / | / | ?
O=C(NCCCSc1ccccc1)c1cccnc1 | -2 | -30% | -16 | -2% | 10% | 25%
O=C(Cn1c(=O)cnc2ccccc21)N1CCN(S(=O)(=O)c2ccccc2Br)CC1 | / | -8% | / | -2% | / | ?
COc1cccc(OCc2cc(/C=N/Nc3ccc(C(=O)O)cc3)ccc2OC)c1 | 41* | -8% | 53* | -1% | 5% | 9%
CC(C)(C)NC(=O)C1CCN(C(=O)c2ccc(-c3ccccc3)cc2)CC1 | 14 | / | 15 | 3% | -49% | 9.3µM*
CCOC(=O)C1=C(CSc2nc3ccccc3s2)NC(=O)NC1c1cc(C)ccc1C (configuration not stated) | 17 | 9.3µM* | 20 | -1% | 16% | ?
COc1ccc2nc(SCC(=O)N3CCN(c4ccc(F)cc4)CC3)c(C#N)cc2c1 | 10 | 15µM* | 23 | 4% | 27% | ?
COC(=O)CCC(=O)OC1(C)C(=O)C2=CN(CC(C)C)C(c3ccc(OC)cc3)=CC2=C(Br)C1=O (configuration not stated) | -2 | 13µM* | -2 | -2% | 30% | ?
CCc1nnc(NS(=O)(=O)c2ccc(NC(=O)c3ccccc3O)cc2)s1 | -7 | -48% | -4 | 0% | 8% | 3%
COc1cccc(N2CCN(C(=O)C3CCN(S(=O)(=O)c4cccs4)CC3)CC2)c1 | -2 | 0% | -5 | -1% | / | -40%
Cc1ccc2c(CSc3nnc(N)s3)cc(=O)oc2c1 | 32* | / | 60* | -2% | -2% | 35%
CC(=O)c1c(C)[nH]c(C(=O)Nc2nccs2)c1C | 40* | 62% | 93* | -1% | / | 365%
CC(C)CN1C(=O)C(=O)N(CC(=O)c2ccc3c(c2)OCO3)C1=O | / | 32% | / | 1% | / | 6%
Cc1c(F)cccc1NC(=O)c1ccc2c(c1)CCN2S(C)(=O)=O | 8.9* | 3% | 165* | 2% | -9% | ?
O=C1C(=O)N(CCN2CCOCC2)C(c2ccccc2)/C1=C(\O)c1ccc2c(c1)OCCO2 (configuration not stated) | 36* | -21% | 23* | -4% | -11% | 5%
CN1C(=O)[C@]23CC4=CC=C[C@H](O)[C@H]4N2C(=O)[C@@]1(CO)SS3 | -4 | / | -25 | / | / | /
COc1cc(NC(=O)c2[nH]c(C)c(C(C)=O)c2C)cc(OC)c1OC | -3 | -5% | -3 | 3% | ? | 3%
O=C(Nc1ccccc1)c1ccc(COc2ccccc2)cc1 | 10 | 71% | 27 | 0% | 2% | 31%
Oc1ccc(-c2nc3ccccn3c2NCc2ccco2)cc1 | 35* | 61% | 37* | -4% | 2% | 30%
N#Cc1ccc(C(=O)OCC(=O)N2CCOCC2)cc1 | -4 | 35% | -6 | 10% | -1% | 22%
O=C(N/N=C/C(Cl)=C/c1ccccc1)c1ccccn1 | 33* | ? | 76* | -4% | -9% | -45%
COc1ccc(-n2nc(C(=O)NCC(=O)N3CCCCCC3)c3ccccc3c2=O)c(OC)c1 | 16* | ? | 55 | -1% | 0% | -10%
c1ccc(Oc2cccc(OCCn3cncn3)c2)cc1 | -2 | 3% | 11 | 1% | -5% | 23%
COc1ccccc1CNC(=O)COc1ccc2c(c1)CCC2 | 10 | ? | 12 | 2% | / | -11%
SMILES | CHX counter | Pf growth 96h | Shiga inhibitor | SARS PLpro yeast | NS1 inh | Pf growth 48h
COc1ccc(Cl)cc1C(=O)NNC(=O)CSc1nncn1C | / | / | / | -12% | / | /
Cc1sc(N/N=C/c2cccs2)nc1-c1ccccc1 | 43* | ? | 84* | 2% | 16% | 37%
COc1ccc(C2=NOC(C(=O)NCc3ccccc3)C2)cc1 (configuration not stated) | 5 | 7.4µM* | 34* | -7% | 8% | ?
CC(=O)/C(N=Nc1ccc(C(=O)O)cc1)=C(\C)O | -2 | -1% | 4 | -1% | -1% | 8%
Cc1cccc(NS(=O)(=O)c2ccc3c(c2)oc(=O)n3C)c1C | -3 | -8% | 4 | -4% | 1% | -18%
COc1ccc(NC(=O)c2ncn[nH]2)cc1 | 9 | / | 14 | 4% | -4% | 83%
O=C(NCCCCc1ccccc1)c1ccccc1 | 15* | ? | 28 | 2% | / | 3%
COc1ccc(S(=O)(=O)N2CCOCC2)cc1NC(=O)Cc1sc(C)nc1-c1ccc(F)cc1 | / | ? | / | 1% | / | ?
COc1ccccc1CNC(=O)C1CCC(=O)N(CCCc2ccccc2)C1 (configuration not stated) | -2 | ? | -3 | -3% | -1% | 16%
O=C(CN1C(=O)c2ccccc2S1(=O)=O)Nc1ncc(Cl)cc1Cl | / | / | / | -5% | / | /
COC(=O)C1=C(C(=O)OC)C2C(C)=CC(C)=CN2C(C(=O)OC)=C1C(=O)OC (configuration not stated) | -2 | ? | -3 | 5% | 7% | -25%
COc1cccc(OCc2cc(C(=O)NCc3ccccn3)no2)c1 | 62* | 61% | 70* | -1% | 2% | 18%
COc1ccc(C2CC(c3ccccc3)Oc3cc(OC)c(OC)c(OC)c32)cc1 (configuration not stated) | 19 | / | -2 | / | / | /
CC(C)NC(=O)C(=O)Nc1cc2c3c(c1)C(C)C(=O)N3CCC2 (configuration not stated) | 4 | 36% | 3 | 1% | 3% | 7%
CCN(CC)CC(O)c1ccc(C2CCCC2)cc1 (configuration not stated) | -4 | 13µM* | -18 | 4% | 2% | 10µM*
N#C/C(=C\C=C\c1ccccc1)C(=O)NCc1cccnc1 | -1 | 27% | 2 | -3% | -8% | ?
COc1ccc2nc(C)cc(Sc3nc4ccccc4s3)c2c1 | 5 | ? | 3 | -6% | -50% | ?
CCN1CCN(C(=S)Nc2ccc(Cl)cc2Cl)CC1 | 25* | 56% | 26 | -2% | 3% | /
c1ccc(-c2ccc3c(c2)c2c4n3CCN=C4CCC2)cc1 | 7 | ? | 8 | -13% | -56% | -63%
CC1=C(C(=O)OC(C)C)C(c2cccs2)C(C(=O)OC(C)C)=C(C)N1 | -1 | ? | -5 | 17% | -9% | 13µM*
CCn1c(O)c(/C=C2\C=Nc3ccccc32)sc1=Nc1ccccc1 | 27* | 2% | 98* | 6% | -2% | ?
